SMN2 splice up: enhancers of SMN2 splice variant expression; HEK293 SMN2-luciferase splicing reporter, luminescence, 30-36 h; Potency, µM (series often up to 46.1 µM), for the others: top-dose activity change, positive = activation, most hits filed as activators; 2.8% of 210,000 active; AID 1458; further: % of control where 0% means no effect; nearly all actives have a fitted effect of over 55% in size
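HEK293 cells carry an SMN2 […]–luciferase reporter in which exon 7 inclusion puts luciferase in frame. Cells were plated 10-12 h before compound addition, then incubated 30-36 h at 37C. ONE-Glo luminescence was read; sodium butyrate at 4.5 mM final served as control.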
ELG1 genotoxic: genotoxicity induction in ELG1-luciferase HEK293T cells; HEK293T ELG1-luciferase reporter, luminescence, 16 h; Potency, µM (doses to about 46 µM), for inactives: at the top dose activity change, positive = activation, most hits filed as activators; 1.3% of 330,000 active; further: % of control where 0% means no effect; nearly all actives have a fitted effect of over 60% in size
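Reporter readout depends on ELG1 protein level, which increases with genetic stress. After 16 hr compound exposure at 37 °C, luciferase activity was quantified using ONE-Glo.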
Rab9 promoter act: activators of Rab9 promoter | Huh7 Rab9 promoter-luciferase reporter, luminescence, 24 h | Potency, µM (titrated, usually from 9.22 µM), without a hit: top-dose activation, negative = inhibition, usual class: activators | 2.8% of 320,000 active | AID 485297; further: % of control where 0% means no effect; nearly all actives have a fitted effect of over 60% in size
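Stable Rab9-luc Huh7, 1500 cells/well, 2 h settle; cmpd in DMSO, 24 h, 37 °C/5% CO2; luciferase reagent 10 min RT; luminescence.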
NPC1 promoter act: NPC1 promoter activation. Potency, µM (titrated, usually from 9.22 µM), without a hit: at the top dose activation, usual class: activators. 2.4% of 320,000 active. Huh7 NPC1 promoter luciferase reporter, 24 h. AID 485313; further: % of control where 0% means no effect; nearly all actives have a fitted effect of over 60% in size
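Huh7 reporter cells (NPC1 promoter driving luciferase) are dosed with compound for 24 h at 37 °C, 5% CO2; luciferase detection reagent is then added and luminescence measured after 10 min at ambient temperature.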
ELG1 DNA repair: inhibitors of ELG1-dependent DNA repair in HEK293T cells. 2.3% of 330,000 active. HEK293T ELG1-luciferase reporter, luminescence, 16 h; DNA damage induced by 5-fluorouridine. Potency, µM (series often up to 46.1 µM), inactives show at the highest dose activity change, negative = inhibition, hits mostly inhibitors. AID 504467; further: on the % scale 0 is the no-effect control and ±100 the full control effect; nearly all actives have a fitted effect of over 55% in size
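HEK293T cells expressing luciferase-tagged ELG1 (2,000/well) received 5-Fluorouridine plus compound or DMSO for 16 hr at 37 °C. Luciferase was read by ONE-Glo luminescence after 30 min at room temperature.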
FLuc modulator: firefly luciferase modulation, counter-screen for miR-21 project; purified FLuc, Km substrates, luminescence inhibition; Potency, µM (doses to about 57.5 µM), inactives show top-dose activity change, negative = inhibition, most hits filed as inhibitors; 6.9% of 360,000 active; AID 588342;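 further: plate controls were vehicle for no effect and reference inhibitor for full effect; nearly all actives have a fitted effect of over 55% in size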
Target sequence (P08659 whole entry, looked up): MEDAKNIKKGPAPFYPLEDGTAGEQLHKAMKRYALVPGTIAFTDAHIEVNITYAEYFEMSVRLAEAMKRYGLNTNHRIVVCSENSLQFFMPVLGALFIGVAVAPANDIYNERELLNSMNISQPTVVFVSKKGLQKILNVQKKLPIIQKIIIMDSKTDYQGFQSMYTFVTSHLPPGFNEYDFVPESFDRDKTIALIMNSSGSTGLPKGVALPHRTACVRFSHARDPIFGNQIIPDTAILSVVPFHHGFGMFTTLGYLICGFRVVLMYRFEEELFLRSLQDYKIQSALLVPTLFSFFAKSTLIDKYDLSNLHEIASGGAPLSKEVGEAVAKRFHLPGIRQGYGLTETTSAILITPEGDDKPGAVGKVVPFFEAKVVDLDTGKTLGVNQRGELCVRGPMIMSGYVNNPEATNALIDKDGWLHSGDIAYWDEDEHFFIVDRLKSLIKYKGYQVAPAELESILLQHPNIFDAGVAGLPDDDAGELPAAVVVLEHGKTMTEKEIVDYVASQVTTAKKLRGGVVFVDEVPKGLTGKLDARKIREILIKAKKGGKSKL
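Purified P. pyralis luciferase, 10 nM final, with Km-level 10 uM D-luciferin and 10 uM ATP in 50 mM Tris acetate pH 7.5, 10 mM Mg acetate, 0.01% Tween-20, 0.05% BSA; 6-point qHTS titration about 60 µM downward; luminescence read.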
The depositor's hits bear a star; u = inconclusive; x = no result given; [ ] = another dose, or the depositor's remark. A selection: hits, their analogues and other compounds. The true share with any hit is near 9.4%. The call rests on the fitted dose curve; in most records, active means well fitted curve in the direction sought with a large enough effect; inconclusive means small, poorly fitted or top-dose-only effect, or another doubt; inactive means no such curve, though single readings can be large; an effect the other way counts as inactive or inconclusive. Potency means the concentration at half of the fitted maximal effect.

SMILES	SMN2 splice up	ELG1 genotoxic	Rab9 promoter act	NPC1 promoter act	ELG1 DNA repair	FLuc modulator
CCOc1ccc2[nH]c(C(=O)N/N=C/c3cc(OC)c(OC)c(OC)c3)cc2c1	x	-11%	8%	18%	u	4.8µM*
C=CCc1c(C)nc(-c2ccccc2)nc1N/N=C/c1ccccc1	9%	1%	-3%	0%	u	9.5µM*
COc1cc(NC(=O)Cn2nc3c(cc2=O)CC(C)CC3)cc(OC)c1OC (centres undefined)	x	x	x	x	x	0%
CC(=O)Nc1c(C(=O)Nc2ccccc2F)oc2ccccc12	9%	x	x	x	x	-3%
CNC(=O)NC(=O)CSc1nnc(-c2ccco2)n1Cc1ccccc1	-15%	1%	-1%	-1%	-2%	2%
CCCn1c(SCC(=O)N2CCN(c3ccc(OC)cc3)CC2)nc2c1c(=O)n(C)c(=O)n2C	-39%	-16%	-9%	2%	21µM*	5%
COc1ccccc1C(=O)Nc1ccc2c(c1)CCCN2C(=O)c1cccs1	x	-7%	15%	0%	u	17µM*
O=S(=O)(NCCc1cn2ccsc2n1)c1ccc(Cl)cc1	x	x	x	x	x	-5%
N#C/C(=N\Nc1ccccc1)C(N)=S	x	-14%	-2%	-1%	u	-3%
O=C(c1cc(-c2cccc(O)c2)on1)N1CCCC1	x	7.3µM*	u	u	u	6µM*
N#Cc1c(-n2ncnc2-c2ccccc2C(F)(F)F)sc2c1CCCCC2	-8%	x	x	x	x	0.24µM*
O=c1c(N=Nc2ccc(O)cc2)c(-c2ccccc2)[nH]n1-c1ccc([N+](=O)[O-])cc1	-89%	-5%	11%	-18%	0%	1%
CC(C)c1cc(C(=O)Nc2sc3c(c2C#N)CCC3)no1	2%	0%	20%	-2%	15%	3%
CN(C)c1ccc(C2C3=C(CCCC3=O)OC3=C2C(=O)CCC3)cc1	5%	1%	-8%	-2%	18%	0%
O=c1oc2ccccc2c(O)c1C=Nc1cccnc1	-2%	-8%	-12%	-7%	-3%	9.5µM*
COc1ccc(-c2cn(-c3ccc(C)cc3)c(S(=O)(=O)CC(=O)Nc3ccc(F)cc3)n2)cc1	28%	x	x	x	x	u
O=C(CCCn1c(=O)c2ccccc2n(Cc2ccc(F)cc2Cl)c1=O)NCCc1ccc(Cl)cc1	2%	x	x	x	x	-1%
COc1ccc(CCNC(=O)COC(=O)c2ccc(C)s2)cc1	x	1%	0%	-1%	14%	-5%
CC1CN(C(=O)c2ccc(COc3ccccc3Cl)o2)CC(C)O1 (centres undefined)	x	-2%	-3%	-1%	u	-3%
CC(C)c1ccc(C(=O)NNC(=O)C2C3CCC(C3)C2C(=O)O)cc1 (centres undefined)	x	4.6µM*	1.3µM*	0.5µM*	u	7.6µM*
Cc1cc(C)nc(NC(=NCCc2c[nH]c3ccccc23)NC(=O)Nc2ccc(Cl)c(Cl)c2)n1	-9%	-5%	-5%	-1%	u	2%
CCC(C)c1ccc(Nc2ncccc2C#N)cc1 (centres undefined)	u	u	u	u	u	21µM*
O=C1c2ccccc2C(=O)N1CCCCN(C(=O)c1cc2ccccc2oc1=O)c1ccc(Cl)cc1	-17%	-7%	2%	18%	23µM*	1%
COCCNC(=O)[C@H](C)/C=C/C(NC(=O)OCc1ccccc1)c1ccc(C(=O)OC)cc1 (some centres undefined)	-11%	x	x	x	x	x
CNC(=S)N/N=C/c1cccc(OCc2ccccc2F)c1	1%	u	18%	13%	u	4.8µM*
SMILES	SMN2 splice up	ELG1 genotoxic	Rab9 promoter act	NPC1 promoter act	ELG1 DNA repair	FLuc modulator
CN(C)c1ccc(/C=N/NC(=O)CNC(=O)c2ccco2)cc1	-46%	7%	-2%	1%	5%	u
N#Cc1nc(-c2ccc(Cl)cc2)oc1NCC1CCCO1 (centres undefined)	u	u	u	10%	u	21µM*
CN(Cc1ccccc1)c1ncnc2c1cnn2-c1ccccc1	5.6µM*	18µM*	2.8µM*	2.5µM*	u	6µM*
CCOc1ccccc1C(=O)N(Cc1cc(OC)c(OC)c(OC)c1)c1ccccn1	x	x	x	x	x	-3%
Cc1ccc(-c2nc3cc(C(C)C)ccc3o2)cc1NC(=O)c1cc([N+](=O)[O-])ccc1N1CCOCC1	-46%	x	x	x	x	1.3µM*
CC(C)(C)OC(=O)N1CCC[C@H]1C(=O)N/N=C/c1ccc2nccnc2c1	x	-4%	7%	1%	-5%	-1%
Cc1ccc(Cn2c(SCC(=O)NCc3ccccc3Cl)nc3ccsc3c2=O)cc1	x	x	x	x	x	4%
O=C(Cn1c(=O)n(-c2ccccc2)c(=O)c2ccc(C(=O)NCc3ccc4c(c3)OCO4)cc21)Nc1ccc(Br)cc1F	0%	x	x	x	x	2%
CN(C)c1ccc(/C=C(\C#N)c2nc3ccccc3c(=O)[nH]2)cc1	-3%	x	x	x	x	0.3µM*
CC(C)(C)c1ccc(C(=O)Nc2ccc(NC(=O)C(=O)O)cc2)o1	6%	-2%	-3%	1%	-6%	9.5µM*
CN(c1ccc(C(=O)NC2CCCC2)cc1)S(=O)(=O)c1ccccc1	x	-2%	-1%	-1%	u	1%
C/C(=N/NC(=O)OC(C)(C)C)c1ccco1	14µM*	u	2.5µM*	u	u	19µM*
Cc1ccc(N2C(=O)CS(=O)(=O)C23C(=O)N(Cc2ccc(Cl)cc2)c2ccccc23)cc1C (centres undefined)	x	x	x	x	x	5%
O=C(O)c1cccc(NC(=S)N/N=C/c2cccc(O)c2)c1	5%	-1%	18%	14%	u	2.1µM*
COc1ccc(N=C2NC(=O)S/C2=C\c2ccc(N(C)C)cc2)cc1	u	u	u	u	u	21µM*
CN(C(=O)c1cc(-c2ccc3c(c2)OCO3)on1)c1ccccc1	x	18µM*	2.5µM*	2.5µM*	u	15µM*
C=CCn1c2ccccc2n2nc(C)c(=O)nc12	6%	1%	1%	-6%	-14%	0%
CCCc1cc(C(=O)Nc2ccc(C)cc2)no1	8%	u	4.5µM*	u	u	3.4µM*
O=C(COc1ccc2c(c1)OCO2)Nc1cccc(F)c1	x	13µM*	-1%	14%	u	9.5µM*
Cc1ccc(CSc2ncc(Cl)c(C(=O)Nc3nnc(C)s3)n2)cc1	-4%	x	x	x	x	15µM*
CCOc1ccc(N=C(/C(C(=O)C(=O)N2CCOCC2)=C(\O)c2ccccc2)c2ccccc2)cc1	13µM*	u	u	u	u	u

Bioassay records from PubChem.
